Source: PubChem BioAssay AID489018 (Southern Research Specialized Biocontainment Screening …, 2010)
About 350 (15%) of roughly 2,300 compounds were called active. How the calls were made is not given here. A selection follows. Entries with a potency or affinity are not part of this list.

Assay: HepG2 cell cytotoxicity, dose response, cytotoxicity control for non-replicating M. tuberculosis project (AID 489018);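 further: HepG2 human liver cells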
Conditions: series mostly up to 20 µM

SMILES	outcome
CCc1ccc(NC(=O)C(=O)NNC(=O)COc2cccc(OC)c2)cc1	inactive
O=C(NNc1nc2cc3c(cc2s1)OCCO3)c1ccccc1	inactive
O=[N+]([O-])c1ccc(CNc2cccc(Cl)c2)s1	inactive
CC1=NN(C(=O)c2csc(C)c2C)C(O)(C(F)(F)F)C1 (stereo unspecified)	inactive
CCOCC(=O)Nc1nc2ccc(C)cc2s1	inactive
CCN(CC)CCSc1nnc2c3cc(C)ccc3n(Cc3ccccc3)c2n1	inactive
O=C(Nc1nc2ccccc2n1CCN1CCCC1)c1ccc(Cl)cc1	inactive
O=C(Nc1nc2ccccc2n1CCN1CCCC1)C1CCCCC1	inactive
Cc1cccc(NC(=O)COC(=O)CCc2c[nH]c3ccccc23)c1	inactive
O=C(COC(=O)c1ccccc1Cl)NCCC1=CCCCC1	inactive
O=c1cc2[nH]c3ccccc3c(=O)n2nc1-c1ccccc1	inactive
CC1CC(C)CN(C(=O)COC(=O)c2ccc([N+](=O)[O-])o2)C1 (stereo unspecified)	inactive
COc1ccc(CCCC(=O)NCc2ccccc2)cc1C	inactive
COc1ccc(S(=O)(=O)NCc2ccc3c(c2)cc(C)n3C)cc1	inactive
COC(=O)COc1ccc2c(-c3ccc(OC)cc3)cc(=O)oc2c1	inactive
C=C1CCC[C@]2(C)C[C@H]3OC(=O)C(CNC(C)CCCC(C)C)[C@H]3CC12 (stereo partly specified)	inactive
O=C(Oc1ccccc1Cl)c1ccc2c(=O)n3c(nc2c1)CCC3	inactive
CC(/C=C/c1cccc([N+](=O)[O-])c1)=N\NC(=O)c1ccncc1	inactive
COC(=O)COc1cccc(/C=N/NC(=O)CCSc2ccccc2)c1	inactive
O=C(N/N=C\c1ccccc1OCc1ccccc1)c1ccco1	inactive
CC(/C=C/c1ccccc1)=N\NC(=O)c1ccc2c(c1)OCCO2	inactive
C/C(=N\NC(=O)c1cccs1)c1ccc2c(c1)OCO2	inactive
Cc1occc1C(=O)N/N=C/c1ccc[nH]1	inactive
Cc1occc1C(=O)N/N=C/C(Br)=C\c1ccccc1	inactive

SMILES	outcome
O=C(N/N=C/c1ccc[nH]1)c1ccc2c(c1)OCO2	inactive
C/C(Cn1nnc([N+](=O)[O-])n1)=N\NC(=O)c1ccncc1	inactive
COC(=O)CN(C#N)c1nc(SC)nc(N(C)C)n1	inactive
O=C1CCC/C(=N/Nc2ccc(Cl)cc2)C1	inactive
CCOCCOC(=O)c1ccc(NC(=O)C2COc3ccccc3O2)cc1 (stereo unspecified)	inactive
Cc1cc(Cl)ccc1OC(C)C(=O)Nc1ccc([N+](=O)[O-])cn1 (stereo unspecified)	inactive
Cc1ccc(C)c(NC(=O)c2cc([N+](=O)[O-])cc([N+](=O)[O-])c2)c1	inactive
O=C(CCc1ccc(Oc2cc([N+](=O)[O-])cc([N+](=O)[O-])c2)cc1)N1CCCCC1	inactive
Cc1ccccc1-n1ncc2c([N+](=O)[O-])cc([N+](=O)[O-])cc21	inactive
Cc1cc(C)n(C(=O)c2ccc([N+](=O)[O-])cc2[N+](=O)[O-])n1	inactive
N/C(=N/OC(=O)c1ccccc1Cl)c1ncc([N+](=O)[O-])s1	inactive
COc1ccc(OC)c(NC(=O)C(=O)NNC(=O)C23CC4CC(CC(C4)C2)C3)c1	inactive
Brc1ccc(-c2ccc(CNCc3ccccn3)o2)cc1	inactive
Cc1ccc2[nH]c3c(c2c1)CCCC3NCCO (stereo unspecified)	inactive
Cc1ccc2c(c1)c1c3n2CCN=C3CCC1	inactive
O=C(COc1cccc2ccccc12)Nc1nc2ccccc2[nH]1	inactive
O=C(OCC(=O)N1CCC(c2ccccc2)=N1)c1ccc([N+](=O)[O-])s1	inactive
Cc1ccc(C(=O)NNC(=S)NC(=O)c2ccc(Cl)cc2)cc1	inactive
CCCCCOc1ccc(CSC2=NCCN2)cc1[N+](=O)[O-]	inactive
Cc1cc(Br)ccc1OCCCCN1CCC(C)CC1	inactive
CCOC(=O)CCNC(=O)c1ccc2nc(C3CCCCC3)oc2c1	inactive
CCOc1ccc(/C=N/OCC(=O)Nc2ccc3c(c2)OCO3)cc1	inactive
O=C(Cn1cc([N+](=O)[O-])nc1[N+](=O)[O-])N1CCN(c2ccccc2)CC1	inactive
O=C(c1ccccc1[N+](=O)[O-])N1N=C(c2ccccc2)CC1(O)C(F)(F)F (stereo unspecified)	inactive

SMILES	outcome
CC1=NN(C(=O)c2ccc(Cn3nc(C)c(Br)c3C)cc2)C(O)(C(F)(F)F)C1 (stereo unspecified)	inactive
Cc1ccc(OC(=O)c2ccc(Br)o2)cc1	inactive
O=C1NCC(O)=C1C=Nc1ccccc1O	inactive
COc1cccc(NC(=O)c2ccc(Cn3cc([N+](=O)[O-])cn3)o2)c1	inactive
CCc1cccc(OCCCn2ccnc2)c1	inactive
CCOc1ccc(OCC(=O)Nc2ccc(OC)cc2)cc1	inactive
Cc1ccc(-c2noc(CCC(=O)Nc3cccc(C#N)c3)n2)cc1	inactive
Cn1cccc1/C=C1/C(=O)NC(=S)N(Cc2ccc(F)cc2)C1=O	inactive
CCN1/C(=C(\O)c2ccccc2)C(=O)c2ccccc2S1(=O)=O	inactive
Cc1cc(Nc2ccccc2)n(-c2nc3ccccc3[nH]2)n1	inactive
Cc1cc(NC(=O)c2ccccc2F)n(-c2nc3ccccc3[nH]2)n1	inactive
Cc1ccc(C(=O)N/N=C\c2ccc(-c3ccc(Cl)cc3)o2)cn1	inactive
CCN1CSC(=S)N(Cc2ccc(OC)cc2)C1	inactive
COc1cc(/C=N/N(C)C)ccc1OC(=O)c1cccs1	inactive
O=C(CC1CCCCC1)NCc1ccccc1	inactive
Cc1ccn2c(NC3CCCC3)c(-c3ccccn3)nc2c1	inactive
Cc1cccc(C(=O)Nc2nnc(-c3cccnc3)o2)c1	inactive
COc1ccc(C(=O)Nc2nnc(-c3ccccc3)o2)cc1OC	inactive
COc1cccc(C(=O)Nc2nnc(-c3ccc(F)cc3)o2)c1	inactive
COc1cccc(C(=O)OCC(=O)Nc2nnc(-c3ccccc3)o2)c1	inactive
O=C(Nc1nnc(-c2ccc(Cl)cc2)o1)c1ccccc1Br	inactive
COc1cccc(-c2nnc(NC(=O)c3cccc(F)c3)o2)c1	inactive
O=C(Nc1nnc(-c2ccc(F)cc2)o1)c1cc(Cl)sc1Cl	inactive
Cc1ccc(C(=O)Nc2nnc(-c3ccncc3)o2)cc1	inactive

SMILES	outcome
O=C1c2cccc3c([N+](=O)[O-])ccc(c23)C(=O)N1c1ccc(Cl)cn1	inactive
Cc1ccc(OCCCCn2ccnc2)c(Cl)c1	inactive
O=C(CCNc1cccc(Cl)c1)c1ccco1	inactive
CSc1ccccc1NC(=O)c1cc(C(C)C)on1	inactive
COc1ccc(/C=C2\COc3ccccc3C2=O)cc1OC	inactive
COc1cccc(C(=O)OCC(=O)c2ccc(Br)s2)c1OC	inactive
CCCCOC(=O)Cn1c(-c2ccccc2)nc2ccccc2c1=O	inactive
O=C(Nc1nnc(-c2ccc(Cl)cc2)o1)c1cccc(N2C(=O)CCC2=O)c1	inactive
O=C(Nc1ccc(S(=O)(=O)N2CCOCC2)cc1)c1ccc([N+](=O)[O-])s1	inactive
COc1ccc(C(=O)Nc2nnc(C3=COCCO3)o2)cc1	inactive
O=C(Nc1nnc(-c2ccccc2Cl)o1)c1ccco1	inactive
COc1ccc(-c2nnc(NC(=O)C3=COCCO3)o2)cc1	inactive
O=C(Nc1nnc(-c2ccccc2Cl)o1)c1cccnc1	inactive
O=C(N/N=C/c1cc([N+](=O)[O-])ccc1O)C12CC3CC(CC(C3)C1)C2	inactive
CCN1CCN(c2ccc(S(=O)(=O)N3CCCCC3)cc2NC(=O)c2ccc([N+](=O)[O-])o2)CC1	inactive
O=C(OCc1cccc(F)c1)c1ccc2c(=O)n3c(nc2c1)CCC3	inactive
CN(C)CC/C=C1/c2ccc(F)cc2Sc2ccc(Cl)cc21	inactive
O=[N+]([O-])c1cc(-c2nc(-c3ccncc3)no2)cc([N+](=O)[O-])c1	inactive
O=c1c2cc(Cl)ccc2oc2nc3n(c(=O)c12)CCCS3	inactive
CC(=O)CC1(OC(C)=O)C(=O)N(C)c2ccccc21 (stereo unspecified)	inactive
O=C(Oc1cccc2cccnc12)c1cccc(-n2cnnn2)c1	inactive
Oc1ccc(F)c2cccnc12	inactive
COc1cc(NC(=O)N2CCOCC2)cc(OC)c1	inactive
COc1ccc(/C=N/NC(=O)c2ccncc2)cc1CN1CCOCC1	inactive

SMILES	outcome
O=C(CCN1CCOCC1)c1ccc(Cl)cc1	inactive
O=C(Oc1cccc2cccnc12)c1cccc([N+](=O)[O-])c1	inactive
O=C(Oc1cccc2cccnc12)c1ccc2c(c1)OCCO2	inactive
COc1cc(OC)cc(OC(=O)c2ccc3c(=O)n4c(nc3c2)CCC4)c1	inactive
CCc1ccc(N2NC(=O)/C(=C/C=C/c3ccco3)C2=O)cc1	inactive
Cc1ccccc1OCCCCc1c(C)n[nH]c1C	inactive
COc1ccc(C(=O)COC(=O)c2ccc(Cl)nc2)c(OC)c1	inactive
COc1ccc(N2C(=O)NC(=O)/C(=C/c3ccc([N+](=O)[O-])s3)C2=O)cc1	inactive
CCc1ccc(Cc2cnc(NC(=O)C3=NCCN3)s2)cc1	inactive
CCCCNC(=O)Cc1ccc(C)cc1	inactive
COc1cccc2[nH]c3c(Cl)ncnc3c12	inactive
Cc1ccc(C(=O)Oc2cccc(-n3cnnn3)c2)cc1	inactive
CCOC(=O)C1(CCc2ccccc2)CCN(Cc2ccccn2)CC1	inactive
O=C(COc1c(Br)cc(Br)c2cccnc12)N1CCCCC1	inactive
O=C(OCC(=O)N1CCN(c2ccccc2)CC1)c1cnc(Cl)c(Cl)c1	inactive
Cc1[nH]n2c(=O)c3c(nc2c1-c1ccccc1)CCCC3	inactive
O=C(Nc1nc2ccccc2[nH]1)c1cccc([N+](=O)[O-])c1	inactive
Cc1cc(C)n2[nH]c(=O)c(N=Nc3cccc(C(F)(F)F)c3)c2n1	inactive
CCOC(=O)c1ccc(-c2ccc(C(=O)Nc3cccnc3)o2)cc1	inactive
Cc1cccc(C)c1NC(=O)COC(=O)CCc1c[nH]c2ccccc12	inactive
